The first test can be described thus: A549 cell viability effects, profiling panel, calcein-AM fluorescence, 48 h, basal (AID 1162). To be noted: higher = more signal.
Consider `CCOC(=O)C1=CCC(c2ccccc2)N(S(=O)(=O)c2ccc([N+](=O)[O-])cc2)C1` (stereo not given), for which the z-score is -0.482.

Regarding `CCOC(=O)C1=C[C@@H](c2ccccc2)N(S(=O)(=O)c2ccc(C)cc2)[C@H]1c1ccccc1`, the z-score is -0.834. As for `C=CCNC(=O)[C@@H]1[C@H]2C(=O)O[C@H](c3ccccc3)[C@H](c3ccccc3)N2[C@H](c2ccc(O)cc2)[C@@]12C(=O)Nc1ccc(C#CCC(C(=O)OC)C(=O)OC)cc12`, the z-score is -0.399.

For `C=C[C@@H](C)[C@@H](OC(=O)Nc1ccc(SC)cc1)c1ccc(OCCO)cc1`, the z-score is -0.555. Same read-out and setting: with `COc1cc(NN2C(C(O)c3cc(OC)c(OC)c(OC)c3)C=CC3C(=O)N(c4ccccc4)C(=O)C32)cc(OC)c1OC` (stereo not given) the figure was -0.94; with `COc1ccc([Si](C)(C)[C@@H]2[C@@H](CC(=O)N3Cc4ccccc4C[C@H]3CO)O[C@]3(C(=O)N(Cc4ccc(N5CCC5=O)cc4)c4ccccc43)[C@H]2C)cc1`, -0.167; with `CN(C)C(=O)[C@@]1(CCC(=O)OC(C)(C)C)N=C(c2ccc(OCCCO)cc2)O[C@H]1c1ccccc1CN=[N+]=[N-]`, -0.286.

As to `CCOC(=O)C[C@H]1[C@H](OC(=O)c2ccccc2-c2ccccc2)[C@@H](NC(=O)c2ccccc2)c2cc(OCCCO)ccc2N1C(=O)c1ccccc1`, the z-score was -0.164. The same measure, in the same setting: as for `CN(C)CCCC[C@@H]1NC(=O)[C@@H]2C[C@H](C(=O)O)[C@H](c3cccc(OCCO)c3)N2C1=O`, the figure is 0.0184.

A further test in a line: adipocyte viability effects, profiling panel, cell-based, 3T3-L1 adipocytes, calcein-AM fluorescence, 48 h, basal (AID 1163). The settings on record: 3T3-L1 adipocytes viability, higher = more signal.
As to `COc1ccc([Si](C)(C)[C@@H]2[C@@H](CCn3cc([C@H](O)c4ccccc4)nn3)O[C@]3(C(=O)N(c4ccccc4)c4ccccc43)[C@H]2C)cc1`, the z-score was 1.98.

As for `CCN(CC)c1ccc(N2CC=CC34O[C@@H]5C=CCCOC(=O)C5[C@H]3C(=O)N(CCO)[C@@H]4C2=O)cc1` (stereo not given in full), the z-score is 1.11. On the same count and under the same terms, with `COc1ccc([Si](C)(C)[C@H]2[C@H](CCO)O[C@@]3(C(=O)N(Cc4ccc(N5C(=O)c6ccccc6Oc6ccccc65)cc4)c4ccccc43)[C@@H]2C)cc1` the figure was 0.56. Same read-out and setting: with `CC(C)CNC(=O)[C@@]1(C)c2ccccc2C(=O)N(Cc2cc(C(F)(F)F)cc(C(F)(F)F)c2)[C@H]1c1ccc(CO)cc1` the figure was -0.698. On to `[N-]=[N+]=NC[C@H](Cc1ccccc1)NC(=O)c1ccccc1`, for which the z-score was 0.474. Same read-out and setting: with `CN(C)C(=O)[C@]1(CCS(=O)(=O)c2ccccc2)N=C(c2ccc(OCCCO)cc2)O[C@@H]1c1ccccc1` the figure was 1.02; with `O=C(CS)NCCCCCNC(=O)[C@@H]1C[C@@H]2C(=O)N[C@@H](Cc3ccccc3)C(=O)N2[C@@H]1c1cccc(OCCO)c1`, -0.284. Still for that read-out and setting: with `CN1C(=O)C2C=CC(C(O)c3ccc(F)cc3)N(NC(=O)OC(C)(C)C)C2C1=O` (stereo not given) the figure was -0.528; with `[N-]=[N+]=NCc1ccccc1[C@@H]1OC(c2ccc(OCCCO)cc2)=N[C@]1(Cc1ccccc1)C(=O)NCCN1CCOCC1`, 1.09. Same read-out and setting: as for `[N-]=[N+]=Nc1ccccc1[C@@H]1OC(c2ccc(OCCCO)cc2)=N[C@]1(Cc1ccccc1)C(=O)NCc1ccccc1`, the figure is -0.0535; as for `CO[C@H]1O[C@H](CO)[C@@H](OC(=O)Nc2ccc(C#N)cc2)[C@@H]2OC(=O)[C@H](Cc3cccc(Br)c3)C/C=C/C[C@@H](Cc3cccc(Br)c3)C(=O)O[C@@H]12`, 0.685; as for `CC(C)C[C@@H]1NC(=O)[C@@]23C(=O)N[C@@H](Cc4ccccc4)C2[C@H](C)[C@@]2(C)O[C@H]2C3/C=C/C/C=C\CNC(=O)[C@@H](C)NC1=O` (stereo not given in full), 0.718. On to `COCCOC(=O)N1C(=O)[C@@]2(c3cc(C#CCC(C(=O)OC)C(=O)OC)ccc31)[C@H](c1ccc(O)cc1)N1[C@H](c3ccccc3)[C@H](c3ccccc3)OC(=O)[C@H]1[C@@H]2C(=O)NC[C@H](O)c1ccccc1`, for which the z-score was 0.0453. The same measure, in the same setting: with `C=CCC(OC(C)=O)[C@@H]1[C@@H](N(Cc2ccc(-c3cccc(C(F)(F)F)c3)o2)C(=O)c2ccc(C)cc2)c2cc(OCCCO)ccc2N1C(=O)Cc1ccc(OC)cc1` (stereo not given in full) the figure was 0.608; with `CCCCC(=O)N(CCN1CCOCC1)[C@@H]1CC(C(=O)NCCO)=C[C@H](Oc2c(I)cc(CO)cc2OC)[C@H]1O`, -1.07; with `O=C1NC(=O)C2C1C=CC(C(O)c1ccccn1)N2Nc1ccc(Cl)cc1Cl` (stereo not given), -0.253. Same read-out and setting: as for `C=CCC(OC(C)=O)[C@@H]1[C@@H](N(Cc2ccc(-c3cccc(C(F)(F)F)c3)o2)C(=O)Cc2ccc(OC)cc2)c2cc(OCCCO)ccc2N1C(=O)Cc1ccc2ccccc2c1` (stereo not given in full), the figure is 1.78. As to `C=C[C@@H](C)[C@H](O)c1ccc(OCCO)cc1`, the z-score was 0.154. On the same count and under the same terms, with `O=C1O[C@H](c2ccccc2)[C@H](c2ccccc2)N2[C@H]1[C@@H](C(=O)N1CCCCCCC1)[C@]1(C(=O)Nc3ccc(C#CC4(O)CCCCCC4)cc31)[C@H]2c1ccccc1OCCO` the figure was -0.107. Still for that read-out and setting: as for `O=C1O[C@H](c2ccccc2)[C@H](c2ccccc2)N2[C@H]1[C@@H](C(=O)N1CCCCCCC1)[C@]1(C(=O)Nc3ccc(C#CC4(O)CCCCCC4)cc31)[C@H]2c1ccc(O)cc1`, the figure is -0.597; as for `COCCOC(=O)N1C(=O)[C@@]2(c3ccccc31)[C@H](c1ccc(OCCO)cc1)N1[C@H](c3ccccc3)[C@H](c3ccccc3)OC(=O)[C@H]1[C@@H]2C(=O)N1CCCCCCC1`, 0.0203; as for `CC(=O)NCCCC[C@@H]1NC(=O)[C@@H]2C[C@H](C(=O)NCCCCCCN)[C@H](c3cccc(OCCO)c3)N2C1=O`, 0.691. With `[N-]=[N+]=Nc1ccccc1C[C@]1(C(=O)O)N=C(c2ccc(OCCCO)cc2)O[C@H]1c1ccccc1N=[N+]=[N-]`, the z-score is 0.22. Same read-out and setting: with `CCN(CC)c1ccc(N2CC=CC34O[C@@H]5/C=C\CCC(C)OC(=O)C5[C@H]3C(=O)N(C(C)CO)[C@@H]4C2=O)cc1` (stereo not given in full) the figure was -1.03; with `O=C(O)[C@H]1C[C@H]2C(=O)N[C@@H](Cc3ccccc3)C(=O)N2[C@H]1c1cccc(OCCO)c1`, -0.218. As to `CCCCCCCCCCC(O)C1C=CC2C(=O)N(C)C(=O)C2N1Nc1cc(OC)c(OC)c(OC)c1` (stereo not given), the z-score is -0.555. In the case of `C=CCN1C(=O)[C@]2(O[C@H](CCO)[C@@H]([Si](C)(C)c3ccc(OC)cc3)[C@@H]2C)c2cc(N3C(=O)COc4ccccc43)ccc21`, the z-score is 1.76. The same measure, in the same setting: with `CCOC(=O)C1=CCC(c2ccccc2)N(S(=O)(=O)c2ccc([N+](=O)[O-])cc2)C1` (stereo not given) the figure was -1.19.

For `CCOC(=O)C1=C[C@@H](c2ccccc2)N(S(=O)(=O)c2ccc(C)cc2)[C@H]1c1ccccc1`, the z-score was -0.926. Same read-out and setting: with `C=CCNC(=O)[C@@H]1[C@H]2C(=O)O[C@H](c3ccccc3)[C@H](c3ccccc3)N2[C@H](c2ccc(O)cc2)[C@@]12C(=O)Nc1ccc(C#CCC(C(=O)OC)C(=O)OC)cc12` the figure was -0.937; with `C=C[C@@H](C)[C@@H](OC(=O)Nc1ccc(SC)cc1)c1ccc(OCCO)cc1`, 0.248; with `COc1cc(NN2C(C(O)c3cc(OC)c(OC)c(OC)c3)C=CC3C(=O)N(c4ccccc4)C(=O)C32)cc(OC)c1OC` (stereo not given), 0.641. On to `COc1ccc([Si](C)(C)[C@@H]2[C@@H](CC(=O)N3Cc4ccccc4C[C@H]3CO)O[C@]3(C(=O)N(Cc4ccc(N5CCC5=O)cc4)c4ccccc43)[C@H]2C)cc1`, for which the z-score was 0.233. Still for that read-out and setting: as for `CN(C)C(=O)[C@@]1(CCC(=O)OC(C)(C)C)N=C(c2ccc(OCCCO)cc2)O[C@H]1c1ccccc1CN=[N+]=[N-]`, the figure is -0.607; as for `CCOC(=O)C[C@H]1[C@H](OC(=O)c2ccccc2-c2ccccc2)[C@@H](NC(=O)c2ccccc2)c2cc(OCCCO)ccc2N1C(=O)c1ccccc1`, -0.603; as for `CN(C)CCCC[C@@H]1NC(=O)[C@@H]2C[C@H](C(=O)O)[C@H](c3cccc(OCCO)c3)N2C1=O`, 0.13.

The values above are taken from PubChem BioAssay.
Also: test concentration not given here.
